Data on nine compounds can be found in PubChem BioAssay (NCI).

Each structure is given as a SMILES string. About 83,000 compounds went through this panel and 20% of them were active in at least one assay; those are over-represented in the sample as a whole.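 In brief: 96-well plates, 48 h treatment, single concentration, percent growth endpoint.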 Values without a mark were called inactive. Calls of active or inactive are those of the source. The calls were made as follows: active = growth percent below 10; inactive = the rest.

Among the test systems are SNB-75 CNS; SNB-19 CNS; SK-MEL-5 melanoma; UACC-62 melanoma; LOX IMVI melanoma; SK-MEL-28 melanoma; EKVX NSCLC; SN12C renal; UO-31 renal; TK-10 renal; ACHN renal; CAKI-1 renal; A498 renal; CCRF-CEM leukemia; MOLT-4 leukemia; SR leukemia; U251 CNS; PC-3 prostate; SK-MEL-2 melanoma.
Common to all, as to assay: NCI-60 one-dose screen, 48 h (100 = growth as untreated, 0 = no growth, -100 = all killed)
What all share (conditions): 10 µM unless noted

For `CCCOc1ccc2c(c1)CC[C@@H]1[C@@H]2CC[C@@]2(C)[C@H]1CC[C@]2(C)O`, the growth is 73.4% in the assay on SNB-75 CNS; 94.3% in the assay on SNB-19 CNS; 92.7% in the assay on SK-MEL-5 melanoma; 95.8% in the assay on UACC-62 melanoma; 65% in the assay with LOX IMVI melanoma; 85.3% in the assay on SK-MEL-28 melanoma. Moreover, the growth in the assay on EKVX NSCLC was 80%; in the assay on SN12C renal, 82.7%; in the assay on UO-31 renal it was 69.9%; with TK-10 renal, 69.3%; with ACHN renal, 93.9%; in the assay with CAKI-1 renal, 62.3%. The growth was 114% in the assay on A498 renal, 72.8% in the assay on CCRF-CEM leukemia, 75.9% with MOLT-4 leukemia and 73% in the assay on SR leukemia.
Regarding `O=C(Nc1ccc(Cl)cc1)Nc1ccc(Oc2nncc3ccccc23)cc1`, the growth was -3.13% (active) in the assay with SNB-75 CNS; -31.1% (active) in the assay on U251 CNS; -29% (active) in the assay on PC-3 prostate; -43.3% (active) in the assay on SK-MEL-5 melanoma; -14.3% (active) in the assay with UACC-62 melanoma; -77.3% (active) in the assay with LOX IMVI melanoma. Moreover, the growth with SK-MEL-28 melanoma was -31.6% (active); in the assay with SK-MEL-2 melanoma, 12.4%; with EKVX NSCLC, 26.7%; in the assay with SN12C renal, -3.83% (active); in the assay on UO-31 renal it was -51.6% (active); in the assay on TK-10 renal it was 27.5%. For the same compound, the growth was -15.1% (active) with ACHN renal; 18.7% in the assay with CAKI-1 renal; 24.5% in the assay with A498 renal; 8.7% (active) in the assay with CCRF-CEM leukemia; 3.99% (active) in the assay with MOLT-4 leukemia; 2.64% (active) in the assay with SR leukemia.
As for `CCCCCCC(C)(O)c1ccccc1` (stereo not given), the growth with SNB-75 CNS was 90.6%; with SNB-19 CNS it was 104%; in the assay with U251 CNS, 109%; with SK-MEL-5 melanoma, 109%; with UACC-62 melanoma it was 96.5%; with LOX IMVI melanoma, 92%. In addition, the growth in the assay with SK-MEL-28 melanoma is 115%; in the assay with EKVX NSCLC it was 101%; with SN12C renal, 96.7%; with UO-31 renal it was 80.3%; with TK-10 renal, 106%; with ACHN renal it was 103%. Moreover, the growth in the assay on CAKI-1 renal was 96.8%; with A498 renal, 145%; with CCRF-CEM leukemia, 91.9%; in the assay with MOLT-4 leukemia, 106%; in the assay with SR leukemia it was 97.6%.
Take `O=C1CC(=O)N(c2ccccc2)O1`: the growth in the assay on SNB-75 CNS is 85%; in the assay on SNB-19 CNS, 110%; with U251 CNS, 104%; with SK-MEL-5 melanoma, 97.6%; in the assay with UACC-62 melanoma, 93.9%; with LOX IMVI melanoma it was 89.5%. For the same compound, the growth in the assay with SK-MEL-28 melanoma was 107%; in the assay with EKVX NSCLC, 108%; in the assay on SN12C renal it was 94.9%; in the assay with UO-31 renal, 61.7%; in the assay with TK-10 renal, 122%; in the assay with ACHN renal it was 97.4%. For the same compound, the growth is 94.8% in the assay with CAKI-1 renal; 94.6% with A498 renal; 110% in the assay on CCRF-CEM leukemia; 114% in the assay with MOLT-4 leukemia; 110% with SR leukemia.
With `CC(C)[O-].CC(C)[O-].CN(CCN(C)Cc1cc(F)cc(F)c1[O-])Cc1cc(F)cc(F)c1[O-].[Ti+4]`, the growth is 4.7% (active) with U251 CNS; -59.5% (active) in the assay on SK-MEL-5 melanoma; -22.8% (active) in the assay on UACC-62 melanoma; -39% (active) in the assay on LOX IMVI melanoma; -23.3% (active) with SK-MEL-28 melanoma; -52% (active) in the assay on SK-MEL-2 melanoma. In addition, the growth is -8.9% (active) with EKVX NSCLC; 19.7% in the assay on SN12C renal; -14.5% (active) with UO-31 renal; -12.6% (active) in the assay on TK-10 renal; 9.76% (active) in the assay on ACHN renal; -11.1% (active) with CAKI-1 renal. Also, the growth in the assay with CCRF-CEM leukemia was 16.4%; in the assay with MOLT-4 leukemia, 8.02% (active); in the assay with SR leukemia it was 1.21% (active).
Turning to `c1coc([C@@H]2C[C@@H]3Cc4ccc5ccccc5c4N2O3)c1`, the growth in the assay with SNB-75 CNS is 89.2%; in the assay on SNB-19 CNS, 104%; with U251 CNS, 102%; in the assay with SK-MEL-5 melanoma, 101%; in the assay with UACC-62 melanoma, 103%; with LOX IMVI melanoma, 103%. Further, the growth was 111% in the assay on SK-MEL-28 melanoma; 103% in the assay on EKVX NSCLC; 108% with SN12C renal; 75% with UO-31 renal; 88.6% in the assay with TK-10 renal; 107% in the assay with ACHN renal. In addition, the growth with CAKI-1 renal was 84.7%; in the assay with A498 renal it was 90.2%; in the assay with CCRF-CEM leukemia, 79%; with MOLT-4 leukemia, 73.7%; in the assay with SR leukemia it was 88.8%.
For the compound `CC(NC(=O)C(C)Oc1ccc(Cl)cc1Cl)C(=O)O` (stereo not given), the growth was 96.2% with SNB-19 CNS; 105% in the assay on U251 CNS; 102% in the assay with PC-3 prostate; 101% in the assay with SK-MEL-5 melanoma; 91.7% with UACC-62 melanoma; 113% in the assay on SK-MEL-28 melanoma. Moreover, the growth with SK-MEL-2 melanoma was 97.4%; in the assay on EKVX NSCLC, 95.8%; in the assay on SN12C renal, 73.3%; in the assay with UO-31 renal, 78.1%; in the assay on TK-10 renal it was 125%; with ACHN renal, 109%. The growth in the assay on CAKI-1 renal is 101%; in the assay with A498 renal, 113%; in the assay on CCRF-CEM leukemia, -9.97% (active); with MOLT-4 leukemia, 139%; with SR leukemia, 137%.
Regarding `COc1cc(/C=C2\COc3ccc(O)cc3C2=O)cc(OC)c1`, the growth with SNB-75 CNS is 87%; in the assay with SNB-19 CNS, 50.5%; with U251 CNS, 30.1%; with UACC-62 melanoma it was 62.6%; in the assay on LOX IMVI melanoma, -65.5% (active); in the assay with SK-MEL-28 melanoma, 94.4%. For the same compound, the growth with SK-MEL-2 melanoma was 101%; in the assay with EKVX NSCLC, 94.8%; in the assay with SN12C renal, 21.7%; in the assay on UO-31 renal, 63.1%; in the assay with TK-10 renal, 93.6%; with ACHN renal, 48.9%. The growth in the assay with CAKI-1 renal is 68.4%; with A498 renal it was 101%; in the assay with CCRF-CEM leukemia it was -0.953% (active); with MOLT-4 leukemia, 31.3%; with SR leukemia it was 3.36% (active).
In the case of `CCOc1cc(C(C)(C)C)ccc1C1=N[C@H](c2ccc(Cl)cc2)[C@H](c2ccc(Cl)cc2)N1C(=O)N1CCN(CC#Cc2cccc3c2CN([C@@H]2CCC(=O)NC2=O)C3=O)CC1`, the growth is 23% with SNB-75 CNS; 45% in the assay on SNB-19 CNS; 65.8% in the assay with U251 CNS; 24.3% in the assay on UACC-62 melanoma; 31.8% in the assay with LOX IMVI melanoma; 53.4% with SK-MEL-28 melanoma. Besides, the growth is 48.4% in the assay on EKVX NSCLC; 24.4% in the assay on SN12C renal; 5.26% (active) with UO-31 renal; 49% in the assay with TK-10 renal; 23.6% with ACHN renal; 7.99% (active) with CAKI-1 renal. Further, the growth in the assay with A498 renal is 14.1%; in the assay on CCRF-CEM leukemia, -4.36% (active); in the assay with MOLT-4 leukemia it was -13.3% (active); in the assay with SR leukemia it was 9.99% (active).
